In PubChem BioAssay (NCATS):
Results filed as inconclusive are left out. Activity calls are given as the source filed them. Calls come from the whole dose curve; as a rule, active = well fitted inhibition curve with a large enough effect; inconclusive = small, poorly fitted or top-dose-only effect; inactive = flat fitted curve, though single readings scatter.

How the values were obtained:
[1] = qHTS profiling for inhibitors of Plasmodium falciparum proliferation (AID 504749);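 note: 0% = DMSO vehicle and full inhibition = artemisinin control; nearly all actives have a fitted effect of over 60% in size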; settings: P. falciparum in erythrocytes, SYBR Green DNA, 72 h, at 28.7 µM (top of the series)
Summary of the method: (§1)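 Readout was DNA-dye fluorescence from lysed cultures, ex 485/em 535 nm. Parasitized red cells had grown 72 h with compound; data scaled between 0.29 uM artemisinin and DMSO wells and corrected using vehicle-only plates.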

3D7 = assay: as above; settings: P. falciparum in erythrocytes, SYBR Green DNA, 72 h; series mostly up to 28.7 µM
Summary of the method: as §1

7G8 = assay: as above; settings: P. falciparum in erythrocytes, SYBR Green DNA, 72 h; series mostly up to 28.7 µM
Summary of the method: as §1

AA1029 = assay: as above; settings: P. falciparum in erythrocytes, SYBR Green DNA, 72 h; series mostly up to 28.7 µM
Summary of the method: as §1

AS120 = assay: as above; settings: P. falciparum in erythrocytes, SYBR Green DNA, 72 h; series mostly up to 28.7 µM
Summary of the method: as §1

ATS189 = assay: as above; settings: P. falciparum in erythrocytes, SYBR Green DNA, 72 h; series mostly up to 28.7 µM
Summary of the method: as §1

ATS95 = assay: as above; settings: P. falciparum in erythrocytes, SYBR Green DNA, 72 h; series mostly up to 28.7 µM
Summary of the method: as §1

C2A = assay: as above; settings: P. falciparum in erythrocytes, SYBR Green DNA, 72 h; series mostly up to 28.7 µM
Summary of the method: as §1

CP185 = assay: as above; settings: P. falciparum in erythrocytes, SYBR Green DNA, 72 h; series mostly up to 28.7 µM
Summary of the method: as §1

CP191 = assay: as above; settings: P. falciparum in erythrocytes, SYBR Green DNA, 72 h; series mostly up to 28.7 µM
Summary of the method: as §1

CP192 = assay: as above; settings: P. falciparum in erythrocytes, SYBR Green DNA, 72 h; series mostly up to 28.7 µM
Summary of the method: as §1

CP194 = assay: as above; settings: P. falciparum in erythrocytes, SYBR Green DNA, 72 h; series mostly up to 28.7 µM
Summary of the method: as §1

CP201 = assay: as above; settings: P. falciparum in erythrocytes, SYBR Green DNA, 72 h; series mostly up to 28.7 µM
Summary of the method: as §1

CP203 = assay: as above; settings: P. falciparum in erythrocytes, SYBR Green DNA, 72 h; series mostly up to 28.7 µM
Summary of the method: as §1

CP211 = assay: as above; settings: P. falciparum in erythrocytes, SYBR Green DNA, 72 h; series mostly up to 28.7 µM
Summary of the method: as §1

CP215 = assay: as above; settings: P. falciparum in erythrocytes, SYBR Green DNA, 72 h; series mostly up to 28.7 µM
Summary of the method: as §1

CP217 = assay: as above; settings: P. falciparum in erythrocytes, SYBR Green DNA, 72 h; series mostly up to 28.7 µM
Summary of the method: as §1

CP237 = assay: as above; settings: P. falciparum in erythrocytes, SYBR Green DNA, 72 h; series mostly up to 28.7 µM
Summary of the method: as §1

CP238 = assay: as above; settings: P. falciparum in erythrocytes, SYBR Green DNA, 72 h; series mostly up to 28.7 µM
Summary of the method: as §1

CP247 = assay: as above; settings: P. falciparum in erythrocytes, SYBR Green DNA, 72 h; series mostly up to 28.7 µM
Summary of the method: as §1

O=C(O)/C=C/c1ccccc1
inactive: activity, negative = inhibition ([1]; parasite line A) -6.43% | activity, negative = inhibition ([1]; parasite line B) 4.85% | Potency (3D7) | Potency (7G8) | Potency (AA1029) | Potency (AS120) | Potency (ATS189) | Potency (ATS95) | Potency (C2A) | Potency (CP185) | Potency (CP191) | Potency (CP192) | Potency (CP194) | Potency (CP201) | Potency (CP203) | Potency (CP211) | Potency (CP215) | Potency (CP217) | Potency (CP237) | Potency (CP238) | Potency (CP247)

CCN(CC)C(=S)S
inactive: activity, negative = inhibition ([1]; parasite line A) -22.3% | activity, negative = inhibition ([1]; parasite line B) -18.1% | Potency (3D7) | Potency (7G8) | Potency (AA1029) | Potency (AS120) | Potency (ATS189) | Potency (ATS95) | Potency (C2A) | Potency (CP185) | Potency (CP191) | Potency (CP192) | Potency (CP194) | Potency (CP201) | Potency (CP203) | Potency (CP211) | Potency (CP215) | Potency (CP217) | Potency (CP237) | Potency (CP238) | Potency (CP247)

O=S(=O)(O)CC(S)CS (configuration not stated)
inactive: activity, negative = inhibition ([1]; parasite line A) 14.3% | activity, negative = inhibition ([1]; parasite line B) -2.53% | Potency (3D7) | Potency (7G8) | Potency (AA1029) | Potency (AS120) | Potency (ATS189) | Potency (ATS95) | Potency (C2A) | Potency (CP185) | Potency (CP191) | Potency (CP192) | Potency (CP194) | Potency (CP201) | Potency (CP203) | Potency (CP211) | Potency (CP215) | Potency (CP217) | Potency (CP237) | Potency (CP238) | Potency (CP247)

CCCOC(=O)c1ccccc1O
inactive: activity, negative = inhibition ([1]; parasite line A) 3.1% | activity, negative = inhibition ([1]; parasite line B) 6.22% | Potency (3D7) | Potency (7G8) | Potency (AA1029) | Potency (AS120) | Potency (ATS189) | Potency (ATS95) | Potency (C2A) | Potency (CP185) | Potency (CP191) | Potency (CP192) | Potency (CP194) | Potency (CP201) | Potency (CP203) | Potency (CP211) | Potency (CP215) | Potency (CP217) | Potency (CP237) | Potency (CP238) | Potency (CP247)

CCCCC(CC)CCC(CC(C)C)OS(=O)(=O)O (configuration not stated)
inactive: activity, negative = inhibition ([1]; parasite line A) -0.0494% | activity, negative = inhibition ([1]; parasite line B) 5.85% | Potency (3D7) | Potency (7G8) | Potency (AA1029) | Potency (AS120) | Potency (ATS189) | Potency (ATS95) | Potency (C2A) | Potency (CP185) | Potency (CP191) | Potency (CP192) | Potency (CP194) | Potency (CP201) | Potency (CP203) | Potency (CP211) | Potency (CP215) | Potency (CP217) | Potency (CP237) | Potency (CP238) | Potency (CP247)

CC(C)(Oc1ccc(C2CCCc3ccccc32)cc1)C(=O)O (configuration not stated)
inactive: activity, negative = inhibition ([1]; parasite line A) 0.13% | activity, negative = inhibition ([1]; parasite line B) 7.8% | Potency (3D7) | Potency (7G8) | Potency (AA1029) | Potency (AS120) | Potency (ATS189) | Potency (ATS95) | Potency (C2A) | Potency (CP185) | Potency (CP191) | Potency (CP192) | Potency (CP194) | Potency (CP201) | Potency (CP203) | Potency (CP211) | Potency (CP215) | Potency (CP217) | Potency (CP237) | Potency (CP238) | Potency (CP247)

CCCCC[C@H](O)/C=C/[C@H]1[C@H](O)CC(=O)[C@@H]1C/C=C\CCCC(=O)O
inactive: activity, negative = inhibition ([1]; parasite line A) 7.21% | activity, negative = inhibition ([1]; parasite line B) 0.0897% | Potency (3D7) | Potency (7G8) | Potency (AA1029) | Potency (AS120) | Potency (ATS189) | Potency (ATS95) | Potency (C2A) | Potency (CP185) | Potency (CP191) | Potency (CP192) | Potency (CP194) | Potency (CP201) | Potency (CP203) | Potency (CP211) | Potency (CP215) | Potency (CP217) | Potency (CP237) | Potency (CP238) | Potency (CP247)

Cc1ccc(S(=O)(=O)NCl)cc1
inactive: activity, negative = inhibition ([1]; parasite line A) -0.743% | activity, negative = inhibition ([1]; parasite line B) 4.28% | Potency (3D7) | Potency (7G8) | Potency (AA1029) | Potency (AS120) | Potency (ATS189) | Potency (ATS95) | Potency (C2A) | Potency (CP185) | Potency (CP191) | Potency (CP192) | Potency (CP194) | Potency (CP201) | Potency (CP203) | Potency (CP211) | Potency (CP215) | Potency (CP217) | Potency (CP237) | Potency (CP238) | Potency (CP247)

CCOC(=O)c1cc(-c2ccccc2)nc2ccc(C)cc12
inactive: activity, negative = inhibition ([1]; parasite line A) 17.4% | activity, negative = inhibition ([1]; parasite line B) 7.25% | Potency (3D7) | Potency (7G8) | Potency (AA1029) | Potency (AS120) | Potency (ATS189) | Potency (ATS95) | Potency (C2A) | Potency (CP185) | Potency (CP191) | Potency (CP192) | Potency (CP194) | Potency (CP201) | Potency (CP203) | Potency (CP211) | Potency (CP215) | Potency (CP217) | Potency (CP237) | Potency (CP238) | Potency (CP247)

CCCc1ccc(C(=O)O)cc1
inactive: activity, negative = inhibition ([1]; parasite line A) -2.85% | activity, negative = inhibition ([1]; parasite line B) -4.82% | Potency (3D7) | Potency (7G8) | Potency (AA1029) | Potency (AS120) | Potency (ATS189) | Potency (ATS95) | Potency (C2A) | Potency (CP185) | Potency (CP191) | Potency (CP192) | Potency (CP194) | Potency (CP201) | Potency (CP203) | Potency (CP211) | Potency (CP215) | Potency (CP217) | Potency (CP237) | Potency (CP238) | Potency (CP247)

OCC1(CO)COC(C(Cl)(Cl)Cl)OC1
inactive: activity, negative = inhibition ([1]; parasite line A) 2.06% | activity, negative = inhibition ([1]; parasite line B) 5.66% | Potency (3D7) | Potency (7G8) | Potency (AA1029) | Potency (AS120) | Potency (ATS189) | Potency (ATS95) | Potency (C2A) | Potency (CP185) | Potency (CP191) | Potency (CP192) | Potency (CP194) | Potency (CP201) | Potency (CP203) | Potency (CP211) | Potency (CP215) | Potency (CP217) | Potency (CP237) | Potency (CP238) | Potency (CP247)

C=CCN1CCCC1CNC(=O)c1cc(S(N)(=O)=O)cc(OC)c1OC (configuration not stated)
inactive: activity, negative = inhibition ([1]; parasite line A) -0.688% | activity, negative = inhibition ([1]; parasite line B) 8.33% | Potency (3D7) | Potency (7G8) | Potency (AA1029) | Potency (AS120) | Potency (ATS189) | Potency (ATS95) | Potency (C2A) | Potency (CP185) | Potency (CP191) | Potency (CP192) | Potency (CP194) | Potency (CP201) | Potency (CP203) | Potency (CP211) | Potency (CP215) | Potency (CP217) | Potency (CP237) | Potency (CP238) | Potency (CP247)
